Assay outcomes (PubChem BioAssay)
Only a selection was taken, and hits are over-represented in it overall.
Vaccinia pol inh: vaccinia E9 polymerase processive synthesis inhibition; actives 0.94% (n = 46,000); normalized absorbance, % (test concentration not listed); in vitro processive DNA synthesis, absorbance read-out; hits give low values; in the data active = normalized absorbance mostly below about 85%, no sharp cut-off; inactive = mostly above about 86%
Active calls of the source: *; ! = not active in a repeat.

SMILES	Vaccinia pol inh
S=c1cc(-c2ccccc2)ss1	84
CC1CC(C)(C)NC(=S)N1CC(=O)N1CCC(Cc2ccccc2)CC1 (configuration not stated)	102
O=c1cc(-c2ccccc2)[nH]c(=S)[nH]1	100
Cc1cccc2sc(NN)nc12	61*
Cc1ccc(-c2nn(CC(=O)N(C)C)c(=O)c3ccccc23)cc1	100
CCN(CC)CCOc1ccc2c(c1)C(=O)c1cc(OCCN(CC)CC)ccc1-2	30*
Cc1ccc(Nc2nc3ccccc3[nH]2)cc1	100
Cc1c(CN(C)C)c2c(n1Cc1ccccc1)C(=O)c1ccc(Br)cc1-2	68*
Cc1csc2sc(C=NCc3cccs3)c(C)c12	63*
COc1ccc(NC2SC(=O)N(Cc3ccccc3)C2=O)cc1 (configuration not stated)	100
O=C(CSc1nc2cc(Cl)ccc2o1)NCc1ccccc1	95
CO[C@@]1(NC(=O)C(C(=O)O)c2ccc(O)cc2)C(=O)N2C(C(=O)O)=C(CSc3nnnn3C)CO[C@@H]21 (some centres not stated)	8.0*
N#CCC(=O)Nc1cccc2ccccc12	101
COc1cc(Cl)c(C)cc1NC(=O)CSc1nc2ccccc2[nH]1	95
CCOc1cc(/C=C2/SC(=NC)N(C)C2=O)ccc1OCC(N)=O	99
COC(=O)c1ccccc1NC(=O)n1ncc2c(C)cccc21	114
CN1CCN(c2cc(-c3ccccc3)nc3ccccc23)CC1	79*
Cc1cc(Cl)ccc1Oc1cc(C(F)(F)F)cnc1C#N	102
CCC(CC)c1nnc(NC(=O)c2c(OC)cccc2OC)s1	102
Cc1ccc(CC2SC(=O)NC2=O)cc1Cl (configuration not stated)	81
O=C(NCc1ccccc1C(F)(F)F)c1ccc2ccccc2c1	93
NNc1ccc(Br)cc1	54*
COC(=O)c1c(NC(=O)c2ccc(OC)cc2)sc2c1CCN(C)C2	92
CCSC1=NCCN1S(C)(=O)=O	98
c1c2c(cc3sc(N4CCOCC4)nc13)OCCO2	98
SMILES	Vaccinia pol inh
CC(C)(C#N)N1CCN(c2ccc(Cl)c(Cl)c2)CC1	103
CN(C)c1sc(C(=O)c2ccccc2)cc1-c1ccccc1	113
CCOc1ccc(NC(=O)CCc2c(C)nc3c(c(C)nn3C(C)(C)C)c2C)cc1	99
NC(=O)c1ccccc1N=c1cc(-c2ccccc2)oc2ccc(Cl)cc12	100
COc1ccc2nc(N(CCN(C)C)C(=O)c3cccs3)sc2c1	95
CCOc1ccc(OCC)c(CC2OC(c3ccccc3)=NC2=O)c1 (configuration not stated)	100
CC(C)Nc1ccc(Nc2ccccc2)cc1	96
O=C(N/C(=C\c1ccccc1Cl)C(=O)N1CCOCC1)c1ccccc1	107
Cc1nn2c(=O)c3ccc(C(=O)O)cc3nc2s1	100
CN(C)c1cccc2c(Br)ccc(N(C)C)c12	94
Cc1nn(-c2ccccc2)c2sc(C#N)c(N)c12	80*
c1ccc(-c2cc3c(N4CCc5ccccc54)ncnc3s2)cc1	102
O=S(=O)(c1cccc2cnccc12)N1CCCNCC1	100
OC(CN1CCCCCC1)c1ccccc1 (configuration not stated)	101
CCOc1ccc(OC(=O)c2sc3ncn(CC)c(=O)c3c2C)cc1	100
Cc1ccc2oc(-c3ccccc3)cc(=NCCN3CCOCC3)c2c1	72*
COc1cc2nc(N3CCN(C(=O)c4ccco4)CC3)nc(N)c2cc1OC	85*!
CCc1ccc(N2Cc3ccccc3C2=N)cc1	99
O=C(CC1C(=O)NCCN1C(=O)c1ccccc1)Nc1cccc(Cl)c1 (configuration not stated)	92
NC(N)=NCCC[C@@H](NC(=O)[C@@H](N)Cc1ccc(O)cc1)C(=O)O	101
CC1CCCCN1C(=O)CSc1nnc(-c2ccccc2)o1 (configuration not stated)	95
O=C(O)c1ccc2c(c1)NC(=O)C(CSCc1ccccc1Cl)N2 (configuration not stated)	39*
CC(=O)Oc1ccc2oc(-c3ccccc3)c(C(=O)O)c2c1	100
CC(C)OC(=O)c1ccc2[nH]c3c(c2c1)CCCC3	103
CCSC1=NCCN1S(=O)(=O)c1ccccc1	100
SMILES	Vaccinia pol inh
O=C(NCc1ccccc1)NCc1noc2ccccc12	90
CC1CCCN(CCCNC(=O)C2CCCN(c3ncnc4c3nc3n4CCCCC3)C2)C1 (configuration not stated)	101
Cc1c(O)ccc(-c2n[nH]c(C(F)(F)F)c2Oc2ccccc2)c1O	93
O=C(Nc1nc(=S)ss1)c1ccccc1Cl	69*
CC1CC(=O)c2cnc(N3CCc4ccccc43)nc2C1 (configuration not stated)	100
COc1ccc(NC2CC(=O)N(c3ccccc3C(F)(F)F)C2=O)cc1 (configuration not stated)	103
COc1ccc2cc3cc(C(=O)NCCC4=CCCCC4)sc3nc2c1	103
O=C(NCCCN1CCOCC1)c1ccccc1	100
CC(C)C(=O)Nc1nnc(-c2ccccc2)s1	60*
NS(=O)(=O)c1ccc2nc(NC(=O)C3CCCCC3)sc2c1	99
CCn1c(CCNC(C)=O)nc2ccccc21	101
Cc1cc(Oc2ccccc2)nc(SCc2ccccc2)n1	101
Cc1cc(C(=O)N2CCN(C3c4ccccc4-c4ccccc43)CC2)c(C)o1	96
CN(C)Cc1ccc2ccc3cccc4ccc1c2c34	12*
S=c1[nH]c(=S)c2cnc(N3CCc4ccccc43)nc2[nH]1	98
O=C(COc1ccc2ccccc2c1)c1ccc(O)cc1O	98
O=C(Nc1cccc(C(F)(F)F)c1)C(F)(F)F	88
CCN(CC)c1cc(-c2cccs2)nc(SCC(=O)c2cccs2)c1C#N	100
CC(Oc1ccc(F)cc1)C(=O)Oc1ccc(Br)cc1 (configuration not stated)	108
CCCC(C(=O)O)N1C(=O)/C(=C/c2ccccc2Cl)SC1=S (configuration not stated)	56*
COc1ccc(/C(O)=C2\C(=O)C(=O)N(CCN(C)C)C2c2ccccc2)cc1Cl (configuration not stated)	95
CCOC(=O)C1CCN(CC(O)C(F)(F)F)CC1 (configuration not stated)	100
CCc1ccc(OCCCC(=O)Nc2ncn[nH]2)cc1	101
CCOc1ccc(N2C(=O)C(CC(=O)Nc3ccccc3)N(CCN3CCN(C)CC3)C2=S)cc1 (configuration not stated)	98
Cc1ccc(CCNC(=O)c2cc3c(C)nccc3[nH]c2=O)cc1	104
SMILES	Vaccinia pol inh
COc1ccc(CC(=O)Nc2sccc2C#N)cc1	95
CCN(CC)Cn1nc2c3c(cccc3c1=O)-c1ccccc1-2	57*
CCOC(=O)c1cnc2c(ccc3ccccc32)c1NCC(C)C	100
COc1ccc(C(=O)CSc2nc3ccccc3s2)cc1	90
CN(C(=O)C1CC(c2ccccc2F)=NO1)c1ccccc1 (configuration not stated)	100
CCc1ccc2c(c1)c1nc3ccccc3nc1n2CC	100
N#Cc1ccsc1NC(=O)c1ccc2ncsc2c1	108
CC(C)c1cccc(C(C)C)c1NC(=O)C(C)(C)C	100
O=C(O)c1cccc(N2C(=O)/C(=C/c3ccccc3)SC2=S)c1	90*
CCSc1nc2ccccc2n1CC(=O)O	101
Cc1nc2cc(Cl)ccc2c(=O)n1-c1ncn[nH]1	101
